The record followed here is PubChem BioAssay.

Molecules are shown by their SMILES. The source made the active and inactive calls.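 Rule for the calls, unless noted: active = fluorescence slope after compound addition differing from the mean of all screened samples at 99.7% confidence, in either direction; inactive = the rest.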

Assay [1] is described as follows: inhibitors of TNFa-induced NFkB p65 translocation, primary screen, imaging, HUVEC, MLSMR starter and 10KST1 sets (AID 438;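 active = inhibition above 20% together with a positive visual image hit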;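 note: compound added about 3h40 before a 20 min TNFalpha stimulation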;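 for inhibition: signal is the nuclear over cytoplasmic p65 intensity ratio per well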). Particulars: HUVEC TNFa-induced p65 nuclear translocation; cell count: measured here: nuclei count (cytotoxicity indicator), at 2.08 µM; inhibition: at 2 µM, stronger effect = higher value, 0% TNFa-plus-vehicle, 100% no-TNFa wells.
Assay [2] is described as follows: inhibitors of mutant huntingtin aggregation, primary screen, imaging, exon1htt(103Q)mCFP cells, high-content imaging (AID 483;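 active = visual image review flags a hit and inhibition of aggregation exceeds 20%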;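 note: compound exposure lasted 3 days before fixation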;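 for nuclei count: percent of the per-plate median nuclei count of sample wells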). Particulars: exon1htt(103Q)mCFP cell line, aggregate imaging, at 2 µM; inhibition of aggregation: stronger effect = higher value; nuclei count: measured here: cell count, toxicity.
The nature of assay [3]: inhibitors of E-selectin induction by TNFa, primary screen, imaging, HUVEC, immunofluorescence, MLSMR starter and 10KST1 sets (AID 487;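 active = visually confirmed hit in the image check and inhibition above 20%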;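 for inhibition: signal is fraction of cell area covered by stained E-selectin grains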;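 for nuclei count: 100% = median nuclei count of all wells on the same plate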). Particulars: HUVEC TNFalpha-induced E-selectin immunofluorescence imaging, at 2 µM; inhibition: stronger effect = higher value; nuclei count: measured here: cell number, toxicity.
Assay [4] has as its target Voltage-gated potassium channel subunit beta-2 (Rattus norvegicus) (UniProt P62483). As to the kind of experiment: KvBeta enzyme negative modulators, primary screen, biochemical, NADPH fluorescence (AID 622;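 active = fluorescence slope higher than the sample average by over 3 SD, cut at about -0.22 in these data, passing the limit was not always enough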;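 note: slope of raw intensity against log time taken from 70 to 1610 s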). Particulars: recombinant KvBeta, 4-cyanobenzaldehyde reduction, at 10 µM, stronger effect = higher value.
For assay [5] the target is unchanged. Put plainly: KvBeta positive modulators, primary screen, biochemical, NADPH fluorescence (AID 623;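 active = NADPH fluorescence slope more negative than the mean of all samples by about 3 SD, 99.7% confidence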;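 note: fluorescence intensity change per second fitted from 20 to 320 s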). Particulars: Recombinant KvBeta, NADPH fluorescence decrease slope, 10 min; at 10 µM; stronger effect = lower value.
Assay [6] addresses Alpha-2C adrenergic receptor (Homo sapiens) (UniProt P18825). Put plainly: modulators of alpha2C/GIRK thallium flux, primary screen, cell-based, HEK293 alpha2C/GIRK1/2 (AID 624).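 Note: slope of fluorescence ratio to pre-addition baseline per second over 15 to 24 s.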 Particulars: thallium flux BTC fluorescence, at 10 µM, actives lie on both sides.
Assay [7] in a line: inhibitors of Sendai virus-induced IRF3 signaling, primary screen, TLR/RLR signaling modifier project, cell-based, Sendai virus stimulus, luciferase, 10K MLSCN set (AID 602276;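 active = inhibition at or above 50% at 10 µM; inactive = inhibition below 50%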;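 note: firefly luciferase from ISG56 promoter only with Renilla not read in this screen; 0% = Sendai virus plus DMSO and 100% = medium plus DMSO without virus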). Particulars: HEK293 RL24 IRF3 luciferase reporter, at 10 µM, stronger effect = higher value. (Reporter assays use an easily measured gene product as a stand-in for the process of interest.)
A short description of assay [8]: inhibitors of poly I:C-induced TLR3 signaling, primary screen, cell-based, poly I:C stimulus, luciferase, 10K MLSCN set (AID 602277;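 active = inhibition of the reporter signal at or above 50%; inactive = inhibition below 50%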). Particulars: HEK293-TLR3 RL24 IRF3 luciferase reporter, at 10 µM, stronger effect = higher value.

Alpha-2C adrenergic receptor (Homo sapiens), sequence (P18825 whole entry, looked up): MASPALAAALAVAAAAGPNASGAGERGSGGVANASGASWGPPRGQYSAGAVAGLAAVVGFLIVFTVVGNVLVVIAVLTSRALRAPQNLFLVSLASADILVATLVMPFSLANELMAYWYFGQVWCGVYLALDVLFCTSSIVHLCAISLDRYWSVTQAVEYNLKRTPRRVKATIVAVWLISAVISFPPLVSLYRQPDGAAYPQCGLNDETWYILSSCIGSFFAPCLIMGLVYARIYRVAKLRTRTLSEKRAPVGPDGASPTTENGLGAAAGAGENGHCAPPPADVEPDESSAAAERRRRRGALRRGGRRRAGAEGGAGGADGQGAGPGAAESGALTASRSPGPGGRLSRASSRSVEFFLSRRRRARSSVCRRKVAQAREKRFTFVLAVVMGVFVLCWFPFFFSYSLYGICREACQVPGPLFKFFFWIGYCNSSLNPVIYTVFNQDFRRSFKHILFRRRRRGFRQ
Voltage-gated potassium channel subunit beta-2 (Rattus norvegicus), sequence (P62483 whole entry, looked up): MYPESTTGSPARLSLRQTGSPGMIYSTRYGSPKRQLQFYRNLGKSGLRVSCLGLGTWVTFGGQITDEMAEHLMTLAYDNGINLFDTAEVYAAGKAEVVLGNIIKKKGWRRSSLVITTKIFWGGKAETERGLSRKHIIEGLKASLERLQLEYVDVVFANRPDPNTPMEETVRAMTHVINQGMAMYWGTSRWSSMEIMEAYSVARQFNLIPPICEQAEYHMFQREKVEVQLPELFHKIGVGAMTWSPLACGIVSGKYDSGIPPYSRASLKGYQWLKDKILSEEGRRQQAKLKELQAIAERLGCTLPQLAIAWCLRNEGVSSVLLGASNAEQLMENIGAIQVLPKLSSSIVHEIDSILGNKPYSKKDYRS

By inhibition is commonly meant the change of the read-out against control, counted positive when it falls. For `CC1Cc2ccccc2N1S(=O)(=O)c1cccc(C(=O)OCC(=O)NC2CCS(=O)(=O)C2)c1` (centres undefined), the cell count in assay [1] worked out at 657. The inhibition was 0.7% (inactive) in assay [1], -92% (inactive) in assay [3], 20.6% (inactive) in assay [7] and 29.8% (inactive) in assay [8]. Besides, the inhibition of aggregation in assay [2] was 6.3% (inactive). Further, the nuclei count is 103% in assay [2] and 112% in assay [3]. Also, the fluorescence slope in assay [4] was -0.625 (inactive). In assay [5], the NADPH fluorescence slope was -4.3e-05 (inactive). For the same molecule, in assay [6], the slope is 0.00343 (inactive).

With `C=CCNC(=O)CN(c1cccc(Br)c1)S(C)(=O)=O`, in assay [1], the cell count amounted to 322. The inhibition in assay [1] is -0.5% (inactive); in assay [3], 21.4% (inactive); in assay [7] it was 8.3% (inactive); in assay [8], 14.4% (inactive). For the same molecule, in assay [2], the inhibition of aggregation is 13.9% (inactive). The nuclei count in assay [2] turned out to be 95.4%; in assay [3], 115%. In addition, the fluorescence slope in assay [4] was -0.509 (inactive). The NADPH fluorescence slope in assay [5] is 2.5e-05 (inactive). Moreover, in assay [6], the slope is 0.00557 (inactive).

`O=C(NC1=NCCS1)c1nc(-c2ccccc2)n(-c2ccccc2)n1`: in assay [1], the cell count is 495. The inhibition in assay [1] was 4.7% (inactive); in assay [3] it was -60.7% (inactive); in assay [7] it was 8.38% (inactive); in assay [8], 11.1% (inactive). Also, the inhibition of aggregation in assay [2] is 1% (inactive). In addition, the nuclei count in assay [2] came out at 109%; in assay [3], 113%. The fluorescence slope in assay [4] is -0.405 (inactive). In addition, the NADPH fluorescence slope in assay [5] was -4.9e-05 (inactive). For the same molecule, the slope in assay [6] is 0.00535 (inactive).

In the case of `Cc1cc(=O)oc2cc(OCC#N)ccc12`, the cell count in assay [1] came to 823. Further, the inhibition in assay [1] was -2.9% (inactive); in assay [3] it was -66.4% (inactive); in assay [7], 8.92% (inactive); in assay [8], 27.1% (inactive). Besides, the inhibition of aggregation in assay [2] is -19.8% (inactive). Besides, the values for the nuclei count in assay [2] and in assay [3] were 95.4% and 128%, respectively. Further, the fluorescence slope in assay [4] is -0.521 (inactive). For the same molecule, the NADPH fluorescence slope in assay [5] was -3.5e-05 (inactive). In addition, the slope in assay [6] is 0.0067 (inactive).

For the molecule `CC(=O)c1ccc(OCC(O)CN2CCN(CCO)CC2)cc1` (centres undefined), the cell count in assay [1] turned out to be 605. Also, the inhibition in assay [1] was -6.1% (inactive); in assay [3], -19.7% (inactive); in assay [7] it was 13.3% (inactive); in assay [8], 40.3% (inactive). The inhibition of aggregation in assay [2] is -14.2% (inactive). In addition, the figures for the nuclei count in assay [2] and in assay [3] were 104% and 113%, respectively. Moreover, the fluorescence slope in assay [4] was -0.549 (inactive). In addition, in assay [5], the NADPH fluorescence slope is -2.9e-05 (inactive). Besides, the slope in assay [6] was 0.00738 (inactive).

Take `O=C(CSc1ncnc2c1cnn2-c1ccccc1)Nc1ccccc1`: in assay [1], the cell count turned out to be 316. The inhibition was 2.4% (inactive) in assay [1], -42% (inactive) in assay [3], 13.5% (inactive) in assay [7] and 23.8% (inactive) in assay [8]. In addition, the inhibition of aggregation in assay [2] was 8.4% (inactive). Also, the nuclei count in assay [2] is 106%; in assay [3], 115%. In assay [4], the fluorescence slope is -0.493 (inactive). In addition, the NADPH fluorescence slope in assay [5] was -1.4e-05 (inactive). Also, the slope in assay [6] is 0.00569 (inactive).

Consider `CC(=O)NC(Cc1c[nH]c2ccccc12)C(=O)OCC(=O)Nc1cc(C)on1` (centres undefined), for which the cell count in assay [1] is 505. Further, the inhibition in assay [1] was 9.6% (inactive); in assay [3], -0.6% (inactive); in assay [7] it was -5.34% (inactive); in assay [8], 8.03% (inactive). Also, the inhibition of aggregation in assay [2] is 0.7% (inactive). For the same molecule, the nuclei count in assay [2] was determined as 110%; in assay [3], 97.6%. Further, in assay [4], the fluorescence slope is -0.376 (inactive). Besides, the NADPH fluorescence slope in assay [5] was 1.5e-05 (inactive). The slope in assay [6] is 0.00598 (inactive).

In the case of `Cc1c(C(=O)Nc2cnccn2)oc2ccccc12`, the cell count in assay [1] was 370. For the same molecule, the inhibition is 7.3% (inactive) in assay [1], -97.6% (inactive) in assay [3], 0.764% (inactive) in assay [7] and -4.49% (inactive) in assay [8]. Besides, in assay [2], the inhibition of aggregation was 7.5% (inactive). Also, the figures for the nuclei count in assay [2] and in assay [3] were 95.3% and 108%, respectively. In addition, the fluorescence slope in assay [4] was -0.371 (inactive). In addition, the NADPH fluorescence slope in assay [5] was 4.4e-05 (inactive). Further, the slope in assay [6] was 0.00977 (inactive).

`CC(C)N(C(=O)N1CCC(c2nc(-c3ccncc3)no2)CC1)C(C)C`: the cell count in assay [1] came to 653. Besides, the inhibition is -7.5% (inactive) in assay [1], -95.9% (inactive) in assay [3], 0.899% (inactive) in assay [7] and -5.83% (inactive) in assay [8]. Besides, in assay [2], the inhibition of aggregation is 8.3% (inactive). Also, the nuclei count in assay [2] amounted to 102%; in assay [3] it was 106%. Besides, in assay [4], the fluorescence slope is -0.354 (inactive). Moreover, the NADPH fluorescence slope in assay [5] was -3.3e-05 (inactive). In addition, the slope in assay [6] was 0.00413 (inactive).

`Cc1nc(N)[nH]c(=O)c1CCC(=O)OCC(C)C`: in assay [1], the cell count amounted to 587. The inhibition in assay [1] is -22.7% (inactive); in assay [3] it was -61.2% (inactive); in assay [7], 6.72% (inactive); in assay [8], 32.1% (inactive). In addition, in assay [2], the inhibition of aggregation was 5.9% (inactive). The values for the nuclei count in assay [2] and in assay [3] were 80% and 97%, respectively. In assay [4], the fluorescence slope was -0.507 (inactive). Besides, the NADPH fluorescence slope in assay [5] is -4.8e-06 (inactive). Also, the slope in assay [6] was 0.00627 (inactive).

Consider `COC(=O)c1ccccc1NS(=O)(=O)c1ccc(F)cc1`, for which the cell count in assay [1] came to 609. The inhibition in assay [1] was 2.4% (inactive); in assay [3], -22.1% (inactive); in assay [7], 9.83% (inactive); in assay [8] it was 17.7% (inactive). In assay [2], the inhibition of aggregation was -3% (inactive). Also, the nuclei count in assay [2] was 99.4%; in assay [3], 114%. For the same molecule, in assay [4], the fluorescence slope was -0.523 (inactive). Moreover, the NADPH fluorescence slope in assay [5] was -3.8e-05 (inactive). In assay [6], the slope was 0.00602 (inactive).

With `Cc1cccc(NC(=O)c2ccc3ccccc3n2)n1`, in assay [1], the cell count came out at 408. Also, the inhibition in assay [1] was -4.5% (inactive); in assay [3], -50.9% (inactive); in assay [7], -11.1% (inactive); in assay [8] it was -91.5% (inactive). Also, the inhibition of aggregation in assay [2] was 0.8% (inactive). Moreover, the nuclei count in assay [2] amounted to 86.6%; in assay [3], 95.8%. For the same molecule, the fluorescence slope in assay [4] was -0.303 (inactive). Besides, in assay [5], the NADPH fluorescence slope is -1.5e-05 (inactive). In assay [6], the slope was 0.0061 (inactive).

With `Cc1ccc(C)c(/C(O)=C2\C(=O)C(=O)N(CCCN3CCOCC3)C2c2cccnc2)c1` (centres undefined), in assay [1], the cell count is 529. Besides, the inhibition was 5.5% (inactive) in assay [1], -280% (inactive) in assay [3], 9.67% (inactive) in assay [7] and 21.1% (inactive) in assay [8]. Also, the inhibition of aggregation in assay [2] was -1.6% (inactive). Besides, the nuclei count in assay [2] was determined as 109%; in assay [3], 127%. In addition, the fluorescence slope in assay [4] was -0.339 (inactive). Further, the NADPH fluorescence slope in assay [5] was -2.4e-06 (inactive). In assay [6], the slope is 0.00619 (inactive).

For `Cc1[nH]nc2c1C1(C(=O)N(Cc3ccc(Cl)cc3)c3ccccc31)C(C#N)=C(N)O2` (centres undefined), in assay [1], the cell count is 358. Also, the inhibition was 1.4% (inactive) in assay [1], -24.6% (inactive) in assay [3], 12.5% (inactive) in assay [7] and 0.315% (inactive) in assay [8]. Moreover, the inhibition of aggregation in assay [2] was -1.1% (inactive). Also, the nuclei count in assay [2] was 101%; in assay [3], 114%. Further, in assay [4], the fluorescence slope is -0.338 (inactive). For the same molecule, the NADPH fluorescence slope in assay [5] was -3.4e-05 (inactive). Besides, the slope in assay [6] is 0.00523 (inactive).
